Source: PubChem BioAssay
tim10-1 inh – growth inhibitors of tim10-1 mutant yeast. S. cerevisiae tim10-1 ts strain growth, BacTiter-Glo, 24 h. inhibition, % at 20 µM. hit rate 2.2% among 330,000. AID 463190;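 active = inhibition of at least 40%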;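 also: mutant grown at 25 °C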
NLRP3 yeast inh – inhibitors of NALP3 inflammasome in yeast | Yeast reconstituted NLRP3/ASC/caspase-1, beta-gal luminescence, 24 h | AID 2825 | inhibition, % at 10 µM | hit rate 0.39% among 330,000;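 active = inhibition of 50% or more; inactive = inhibition below 50%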
tim23-1 inh – growth inhibitors of tim23-1 mutant yeast; S. cerevisiae tim23-1 growth, BacTiter-Glo luminescence, 24 h; inhibition, % at 20 µM; hit rate 1.3% among 330,000;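 active = growth inhibition of the mutant yeast at or above 50%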;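 also: temperature-sensitive mutant grown at 25 °C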
TIM10 inh – TIM10 yeast growth inhibition | S. cerevisiae TIM10 strain growth, BacTiter-Glo luminescence, 24 h | inhibition, % at 10 µM | hit rate 1.4% among 330,000;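 active = inhibition of 40% or more at the single tested concentration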;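 also: wild-type TIM10 isogenic control strain grown at permissive 25 °C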
PfHsp90 set2 – reduces growth (ATP signal) of yeast expressing P. falciparum Hsp90; S. cerevisiae expressing PfHsp90, BacTiter-Glo ATP, 48 h; yeast lacking PDR1 and PDR3 efflux regulators; hit rate 0.32% among 310,000; inhibition, % at 9.4 µM;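 active = every replicate shows inhibition above about 80%, whatever the replicate mean, limit read from the data; inconclusive = mean inhibition reaches the set limit but some replicate falls short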
SKKanGAS inh – blocks kanamycin growth of S. pyogenes SKKanGAS strain; inhibition, % at 7.5 µM; hit rate 1.3% among 300,000; BacTiter-Glo, 6 h;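 active = mean replicate score, as percent of positive control median, at least 50; inconclusive = mean below 50 but one replicate at or above 50; inactive = mean and every replicate below 50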;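 also: strain carries kanamycin resistance gene driven by streptokinase promoter and grows in 40 µg/ml kanamycin; loss of luminescence reflects streptokinase promoter inhibition or plain growth inhibition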
tim10-1 confirm – tim10-1 yeast growth inhibition, confirmed. shares compounds with tim10-1 inh. S. cerevisiae tim10-1 ts strain growth, BacTiter-Glo, 24 h. inhibition, % at 20 µM. hit rate 56% among 7,400;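 active = inhibition of yeast growth at or above a set limit in either of two repeat tests at 20 µM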;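 also: tim10-1 mutant grown at permissive 25 °C to find synthetic lethal compounds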
Hits are given with their value; – = inactive; ? = inconclusive; · = no result given. In the library only some 4.6% were active in any assay of this set; here they are far more common.

SMILES | tim10-1 inh | NLRP3 yeast inh | tim23-1 inh | TIM10 inh | PfHsp90 set2 | SKKanGAS inh | tim10-1 confirm
CCOC(=O)Nc1ccc2nc(Sc3ccc(Cl)cc3)sc2c1 | 42.1 | – | – | – | – | – | 33.5
Cn1c(N)c(C(=O)COC(=O)CCCOc2ccc(Cl)cc2Cl)c(=O)n(C)c1=O | 42 | – | – | – | – | – | 41
CC(=O)OC(C(=O)NC1CCCCC1)c1ccc(Cl)c(Cl)c1 (configuration not stated) | – | – | – | – | – | – | ·
CSC1=NC(C(Cl)(Cl)Cl)N=C(c2ccccc2)N1 (configuration not stated) | – | – | – | – | · | – | ·
Cc1cc(N)n(-c2ncnc3scc(-c4ccc(Cl)cc4)c23)n1 | – | – | – | – | – | – | ·
CCCCCc1nnc(NC(=O)C2COc3ccccc3O2)s1 (configuration not stated) | 45.7 | – | – | – | – | – | 40.2
CC(C)C(C(=O)N1CCN(Cc2ccccc2)CC1)c1ccccc1 (configuration not stated) | 50.2 | – | – | – | – | – | 34.9
Cc1ccccc1-c1nc2ccc(Cl)cc2c(=O)n1O | – | – | – | – | – | – | ·
CC(C)Oc1ccc(C(CC(=O)NCc2ccco2)c2ccccc2)cc1 (configuration not stated) | 40.1 | – | – | – | – | – | –
O=S(=O)(c1cccc(COc2c(Cl)cccc2Cl)c1)N1CCOCC1 | 40.2 | – | – | – | · | – | –
COc1ccc(/C=C/C(=O)CCC(=O)O)cc1 | – | – | – | – | – | – | ·
CC(=O)Nc1ccc(S(=O)(=O)N2CCCCC2c2cccnc2)cc1 (configuration not stated) | – | – | – | – | – | – | ·
Cc1cccc(C(=O)OCC(=O)NCCCc2ccccc2)c1O | – | – | – | – | – | – | ·
COc1cccc(CNC(=O)CN2C(=O)COc3ccc(S(=O)(=O)N4CCCC4)cc32)c1 | – | – | – | – | – | – | ·
CC(=O)Oc1ccc(/C=N/NS(=O)(=O)c2ccccc2)cc1 | 44 | – | – | – | – | ? | 44
Cc1ccc2c(c1)C(c1ccccc1)N(C(=O)c1c(F)cccc1Cl)CC(=O)N2 (configuration not stated) | – | – | – | – | – | – | ·
N#Cc1c(Cl)nsc1NC(=O)c1ccccc1 | – | – | – | – | – | – | ·
Cc1noc(C)c1CC(=O)N1CCCC(C(=O)c2ccc(C(C)(C)C)cc2)C1 (configuration not stated) | 41 | – | – | – | – | – | –
NS(=O)(=O)c1ccc(-c2ccc(/C=N/Nc3ccc(C(=O)O)cc3)o2)cc1 | – | – | – | – | – | – | ·
COc1ccc(C(=O)O/N=C(\N)c2ccc(Br)cc2)cc1 | 43 | – | – | – | – | – | 53
CCOc1ccc(CNC(=O)CCCn2nc(C)c3c(C)n(-c4ccc(C)cc4)nc3c2=O)cc1 | – | – | – | – | – | – | ·
Cc1ccc(-c2cc(-c3ccccc3)[nH]c(=S)c2C#N)cc1 | 54 | – | – | – | – | – | –
CN(/N=C/c1ccc([N+](=O)[O-])o1)c1ccccc1 | 52.0 | – | – | – | – | – | 41.4
CCCCCC(O)CCCC(=O)O (configuration not stated) | · | · | · | · | – | · | ·
Cc1nc2c3cc(F)ccc3n(Cc3ccccc3F)c2s1 | 41.7 | – | – | – | – | – | –
SMILES | tim10-1 inh | NLRP3 yeast inh | tim23-1 inh | TIM10 inh | PfHsp90 set2 | SKKanGAS inh | tim10-1 confirm
Nc1ncc(Br)cc1S(=O)(=O)NC1CCCCC1 | – | – | – | – | – | – | ·
O=S(=O)(c1ccc(Br)s1)N1CCC2(CC1)OCCO2 | – | – | – | – | – | – | ·
COc1ccc(-n2nc(C(=O)NCC(=O)NCCN(C)C)c3ccccc3c2=O)cc1 | – | – | – | – | – | – | ·
CCOc1ccccc1NC(=O)C1CCN(C(=O)C2CC(=O)N(c3ccc(C)cc3)C2)CC1 (configuration not stated) | – | – | – | – | – | – | ·
CCOC(=O)C1CCCN(C(=O)c2ccc3oc(CCc4ccccc4)nc3c2)C1 (configuration not stated) | 42.2 | – | – | – | – | – | –
O=C1CCCCC1C(O)c1ccc(Cl)cc1 (configuration not stated) | – | – | – | – | · | – | ·
COc1ccc(-c2nc(N)nc(C(F)(F)F)c2-c2cscn2)c(O)c1 | – | – | – | – | – | – | ·
COc1cc(C(=O)NCC2CCCO2)ccc1OCc1ccccc1Cl (configuration not stated) | – | – | – | – | – | – | ·
N#Cc1c(N2CCCC(O)C2)nc(N)c2c(N)nc3c(c12)CC(=O)N3C12CC3CC(CC(C3)C1)C2 (configuration not stated) | 50 | – | – | – | – | – | 33
Cc1ccccc1NC(=S)NCCSc1ccc(Cl)cc1 | 47 | – | – | – | – | – | –
CCc1nnc(NC(=O)[C@@H](NS(=O)(=O)c2ccc3c(c2)OCCO3)C(C)C)s1 | · | · | · | · | – | · | ·
O=C(Cc1ccccc1)NC(NC(=S)Nc1cc(Cl)ccc1Cl)C(Cl)(Cl)Cl (configuration not stated) | – | – | – | – | – | – | ·
O=C(CCc1ccccc1)NC1(Cc2ccccc2)CCN(CCCc2ccccc2)C1=O (configuration not stated) | – | – | – | – | – | · | ·
CCCc1ccc(-c2cc(C(=O)N/N=C/c3ccc([N+](=O)[O-])o3)c3ccccc3n2)cc1 | 44 | – | – | – | – | 96 | 49
Cc1cc(C)cc(OCC(=O)N2N=C(C(F)(F)F)CC2(O)C(C)(C)C)c1 (configuration not stated) | 46 | – | – | – | – | – | 34
O=C(CCNc1cc(Cl)cc(Cl)c1)c1cccs1 | 46.2 | – | – | – | – | – | –
S=C(Nc1ccc2nsnc2c1)N1CCCC1 | 41 | – | – | – | – | – | –
CC(C)c1ccc(NC(=O)c2cc(S(=O)(=O)NCC3COc4ccccc4O3)ccc2F)cc1 (configuration not stated) | 43 | – | – | – | – | 69 | 43
CCN(CC)c1ccc(NC(=O)c2ccc3c(c2)OCO3)c(C)c1 | – | – | – | – | – | – | ·
CC(C(=O)NCC1CCCCC1)N1CCN(S(=O)(=O)/C=C/c2ccccc2)CC1 (configuration not stated) | 41 | – | – | – | – | – | –
O=C(CCc1nnc2ccc(N3CCCC3)nn12)Nc1cc(F)ccc1F | – | – | – | – | – | – | ·
COc1ccccc1C(=O)Nc1ccccc1N1CCN(C(=O)c2ccc(Cl)cc2)CC1 | 47.3 | – | – | – | – | – | –
CCCCCCCCOC(=O)c1ccc(N)cc1 | 45 | – | – | – | – | – | –
COc1cccc(OC)c1CNC(=O)C1CCC(=O)N(CC2CCCCC2)C1 (configuration not stated) | – | – | – | – | – | – | ·
CCOc1ccc(N(CC(=O)Nc2ccccc2OCC)S(=O)(=O)c2c(C)noc2C)cc1 | – | – | – | – | – | – | ·
CCCC(NC(=O)C(C)N1CCN(S(=O)(=O)c2ccccc2)CC1)c1ccccc1 (configuration not stated) | – | – | – | – | – | · | ·
O=C(NCc1cccnc1)c1c(O)c2cccc3c2n(c1=O)CCC3 | – | – | – | – | – | – | ·
